From PubChem BioAssay (NCATS)
Where “and” joins values, the source holds several entries; their conditions need not be identical. Equal values may be shown once. Records with an inconclusive call do not appear. Calls of active or inactive are those of the source. Calls come from the whole dose curve.

assay: Primary qHTS to identify inhibitors of SARS-CoV-2 cell entry (AID 1645846); conditions: SARS-CoV-2 pseudovirus cell entry assay, luminescence; activity change, negative = inhibition: at 57.1 µM (top of the series) unless noted; series mostly up to 57.1 µM; note: nearly all actives have a fitted effect of over 45% in size
Source text: Assay Provider: Wei Zheng, Ph.D.
National Center for Advancing Translational Sciences, National Institute of Health, Rockville, MD.
SARS-CoV-2 spike protein, within the viral envelope, mediates viral attachment and infection of host cells. The SARS-CoV-2 spike protein specifically binds to the host receptor ACE2 (Angiotensin-converting enzyme 2). This interaction promotes endocytosis of the viral particle, additional events lead to viral-host cell membrane fusion and release of the viral contents, allowing viral replication.
While SARS-CoV-2 requires BSL-3 facilities for live virus work, pseudotyped partices (PP) that incorporate SARS-CoV-2 spike proteins without replication elements could facilitate studies on viral entry mechanisms in a BSL-2 setting. This PP cell entry assay could also enable screening of small molecule compound libraries in BSL-2 setting to identify inhibitors of SARS-CoV-2 cell entry.
PROTOCOL TABLE (format as described by Inglese J, Shamu CE and Guy RK. 2007)
SEQUENCE No. (e.g., 1, 2, 3, etc.); […] (e.g., Cells, Incubation, Reagent, etc.); VALUE and DESCRIPTION.
1. Cells. Seed 1500 HEK293-ACE2 cells (Expi293F with stable expression of human ACE2) in 2 uL/well media (DMEM, 10% FBS, 1x L-glutamine, 1x Pen/Strep, 1 ug/ml puromycin) in white 1536-well assay plates (Greiner #782073).
2. Incubation. Incubate at 37C with 5% CO2 overnight (~16 h).
3. Compounds. Dispense 23 nL/well compounds in DMSO via pin transfer.
4. Incubation. Incubate for 1 hr at 37C 5% CO2.
5. Reagent. Dispense 2 uL/well of SARS-CoV-2-S pseudotyped particles. [a] PPs are produced with murine leukemia virus pseudotyping. [b] SARS-CoV-2-S is Wuhan-Hu-1 sequence (BEI #NR-52420) with C-terminal 19 amino acid truncation.
6. Centrifuge. […]
7. Incubation. Incubate at for 48 hr at 37C 5% CO2
8. Centrifuge. Remove supernatant with gentle centrifugation using a Blue Washer (BlueCat Bio).
9. Reagent. Dispense 4 uL/well of Bright-Glo Luciferase detection reagent (Promega #E2620).
10. Incubation. Incubate for 5 min at room temperature.
11. Detection. Read luminescence signal (Viewlux plate reader, PerkinElmer). Data was normalized with wells containing SARS-CoV-2-S PP as 100%, and wells containing bald PP (no fusion protein) as 0%.
Potency is the fitted concentration of half-maximal effect.

SMILES	activity change, negative = inhibition	outcome	Potency
CCCCCCCCCCCCCCCCCCO	0.247%		
O=C(COCCOCCOCC(=O)Nc1c(I)cc(I)c(C(=O)O)c1I)Nc1c(I)cc(I)c(C(=O)O)c1I		inactive	
O=C(NC(Cc1cc(=O)[nH]c2ccccc12)C(=O)O)c1ccc(Cl)cc1 (stereo not given)	1.86%	inactive	
CCCCOC(=O)c1ccc(N)cc1		inactive	
CC(C(=O)O)c1cccc(Oc2ccccc2)c1 (stereo not given)	-1.5%		
CC(C)(C)C(=O)Oc1ccc(S(=O)(=O)Nc2ccccc2C(=O)NCC(=O)O)cc1	-32.8%	inactive	
Nc1ccn(C[C@@H](CO)OCP(=O)(O)O)c(=O)n1	-18.8% [at 11.3 µM]	inactive [at 0.702 µM]	
CCOc1ccc(NS(=O)(=O)c2ccc(N)cc2)nn1	-12.4%		
O=C(/C=C/c1ccccc1)OCc1ccccc1	-14.8%		
COc1cc2c(Nc3ccc(Br)cc3F)ncnc2cc1OCC1CCN(C)CC1		inactive	
NCCNCCNCCNCCN	4.56% [at 11.3 µM]		
CC(C)c1ccc2oc3nc(N)c(C(=O)O)cc3c(=O)c2c1			inactive
COc1ccc2cccc(CCNC(C)=O)c2c1	-31%	inactive	
O=C(c1ccccc1)C(O)c1ccccc1 (stereo not given)		inactive	
Nc1nc(/C(=C/CC(=O)O)C(=O)N[C@@H]2C(=O)N3C(C(=O)O)=CCS[C@H]23)cs1	-21.3%		
CC(C)C[C@H](CN)CC(=O)O		inactive	

SMILES	activity change, negative = inhibition	outcome	Potency
COP(=S)(OC)Oc1ccc(SC)c(C)c1	-16.5%		
c1ccc2c(CC3=NCCN3)cccc2c1	0.334%		
C[N+](C)(CCOc1ccccc1)Cc1cccs1	-23%		
Nc1ccc(S(=O)(=O)Nc2ccnn2-c2ccccc2)cc1	4.82% [at 27.1 µM]		
Cc1c[nH]c2ccccc12	-24.2%		
N#C[C@H]1C[C@H]2C[C@@H]2N1C(=O)[C@@H](N)C12CC3CC(CC(O)(C3)C1)C2	-17.5%		
CCc1cc(C(N)=S)ccn1	-20.7%	inactive	
CC[C@H](C)C(=O)O[C@H]1C[C@H](O)C=C2C=C[C@H](C)[C@H](CC[C@@H](O)C[C@@H](O)CC(=O)O)[C@H]21	-12.2%	inactive	
Cc1cc(C)nc(NS(=O)(=O)c2ccc(N)cc2)n1		inactive	
Cn1c(=O)c2[nH]cnc2n(C)c1=O	-18.5% and -12.1%		
C[C@](O)(CS(=O)(=O)c1ccc(F)cc1)C(=O)Nc1ccc(C#N)c(C(F)(F)F)c1	-4.4%		
C1COC(NC(C2CC2)C2CC2)=N1	1.02%		
CC(C)(C)CC(C)(C)c1ccc(OCCOCC[N+](C)(C)Cc2ccccc2)cc1			20 µM (active)
Cc1cnc(NC(=O)C2=C(O)c3ccccc3S(=O)(=O)N2C)s1	-28.9%		inactive
CCCCCCCCCCCCCCCCCC(=O)O	-6.11%		
CC(C)Cn1cnc2c(N)nc3ccccc3c21	0.431% [at 27.1 µM]	inactive [at 27.1 µM]	
